# Screen size: about 360,000 compounds; about 16,000 (4.4%) were called active. Another 9% or so got no clear call; they are omitted. For the sample, actives were picked, then their nearest neighbours and some compounds at random. Values without a mark were called inactive. Calls follow the shape of the dose curve; as a rule, active = well fitted inhibition curve with a large enough effect; inconclusive = small, poorly fitted or top-dose-only effect; inactive = no such curve, though single readings can be large or run the other way.
# Target: Bromodomain adjacent to zinc finger domain protein 2B (Homo sapiens) (UniProt Q9UIF8)
# Experiment: qHTS Assay for Inhibitors of BAZ2B; also: nearly all actives have a fitted effect of over 60% in size
# Details: AlphaScreen BAZ2B-H3K14Ac peptide displacement; series mostly up to 114 µM; activity change, negative = inhibition: at the top concentration
# Source text: BAZ2B (bromodomain adjacent to zinc finger domain, 2B) belongs to a family of ubiquitously expressed bromodomain containing proteins, which biological function has not yet been elucidated. […] The interaction of BAZ2B with ISWI mediated by the BAZ1 motif has recently been described. […] The protocol is based on the AlphaScreen (PerkinElmer) displacement assay developed by NCGC [5], but uses the peptide ligand Biot-H3K14Ac, a high affinity binding partner for BAZ2B, in an AlphaScreen format. Although AlphaScreen has significant advantages with its utility in a variety of epigenetic target assays, the primary screening data provided in this deposition should be used with caution due to the prevalence of screening artifacts. The top compound concentration tested was 110uM in this assay, which increases number of actives and potential artifacts. An AlphaScreen counterscreen is highly recommended to be run against any putative actives to eliminate non-specific artifacts. Alternatively, one can use other AlphaScreen assays in PubChem to filter out promiscuous hits. Eberharter, A. et al. ACF1 improves the effectiveness of nucleosome mobilization by ISWI through PHD-histone contacts. The EMBO journal 23, 4029-4039. 2004. PMID: 15457208 [2] Jones, M.H. et al. A novel family of bromodomain genes. Genomics 63, 40-45. 2000. PMID: 10662543 [3] Yasgar, et al. Compound Management for Quantitative High-Throughput Screening. JALA. 2008 Apr;13(2):79-89. PMID: 18496600 [4] Inglese, et al. Quantitative high-throughput screening: a titration-based approach that efficiently identifies biological activities in large chemical libraries. Proc Natl Acad Sci. 1;103(31):11473-8. 2006. PMID: 16864780 [5] Quinn et al. A chemiluminescence-based method for identification of histone lysine methyltransferase inhibitors. Mol Biosyst 6(5): 782-8. 2010. PMID: 20567762 [6] Baell,Holloway. New substructure filters for removal of pan assay interference compounds (PAINS) from screening libraries and for their exclusion in bioassays. J Med Chem. 53(7):2719-40. 2010. PMID: 20131845 NIH Molecular Libraries Probe Production Network [MLPCN] NIH Chemical Genomics Center [NCGC] Structural Genomics Consortium (SGC) NIH Grant: 5U54 MH084681-02
# To each well of a 1,536w plate, 2ul of BAZ2B protein (final 50nM) and 1ul biotinylated histone peptide acetylated at Lys14 [b-H3(5-23)K14Ac] (final 50nM) were added in 1x PBS buffer, pH 7.4, containing 0.01% Tween-20, using a nanoliter dispenser. Formation of a protein-peptide complex proceeded at room temperature for 30 min. A Kalypsys pin-tool was employed to transfer 23 nL of library compound solution in DMSO to each well. Following a 30 min incubation of the protein-peptide complex with compounds at room temperature, a mixture of 40 ug/mL each streptavidin-coated donor and nickel chelate acceptor AlphaScreen beads (final 10 ug/mL) were added in a 1ul dispense for a final volume of 4ul. A brief centrifugation followed (1000rpm, 1 min) and were then incubated protected from the light for 20 min at room temperature. Plates were read on an EnVision multilabel plate reader using the 1,536 plate HTS AlphaScreen aperture (excitation time 80 ms, measurement time 240 ms).
# % is scaled to controls: 0 for no effect and ±100 for the full control effect; potency is read from the fitted curve at half-maximal effect.
# Chain of Bromodomain adjacent to zinc finger domain protein 2B (Homo sapiens) (Q9UIF8 whole entry, looked up, the tested form may be a part): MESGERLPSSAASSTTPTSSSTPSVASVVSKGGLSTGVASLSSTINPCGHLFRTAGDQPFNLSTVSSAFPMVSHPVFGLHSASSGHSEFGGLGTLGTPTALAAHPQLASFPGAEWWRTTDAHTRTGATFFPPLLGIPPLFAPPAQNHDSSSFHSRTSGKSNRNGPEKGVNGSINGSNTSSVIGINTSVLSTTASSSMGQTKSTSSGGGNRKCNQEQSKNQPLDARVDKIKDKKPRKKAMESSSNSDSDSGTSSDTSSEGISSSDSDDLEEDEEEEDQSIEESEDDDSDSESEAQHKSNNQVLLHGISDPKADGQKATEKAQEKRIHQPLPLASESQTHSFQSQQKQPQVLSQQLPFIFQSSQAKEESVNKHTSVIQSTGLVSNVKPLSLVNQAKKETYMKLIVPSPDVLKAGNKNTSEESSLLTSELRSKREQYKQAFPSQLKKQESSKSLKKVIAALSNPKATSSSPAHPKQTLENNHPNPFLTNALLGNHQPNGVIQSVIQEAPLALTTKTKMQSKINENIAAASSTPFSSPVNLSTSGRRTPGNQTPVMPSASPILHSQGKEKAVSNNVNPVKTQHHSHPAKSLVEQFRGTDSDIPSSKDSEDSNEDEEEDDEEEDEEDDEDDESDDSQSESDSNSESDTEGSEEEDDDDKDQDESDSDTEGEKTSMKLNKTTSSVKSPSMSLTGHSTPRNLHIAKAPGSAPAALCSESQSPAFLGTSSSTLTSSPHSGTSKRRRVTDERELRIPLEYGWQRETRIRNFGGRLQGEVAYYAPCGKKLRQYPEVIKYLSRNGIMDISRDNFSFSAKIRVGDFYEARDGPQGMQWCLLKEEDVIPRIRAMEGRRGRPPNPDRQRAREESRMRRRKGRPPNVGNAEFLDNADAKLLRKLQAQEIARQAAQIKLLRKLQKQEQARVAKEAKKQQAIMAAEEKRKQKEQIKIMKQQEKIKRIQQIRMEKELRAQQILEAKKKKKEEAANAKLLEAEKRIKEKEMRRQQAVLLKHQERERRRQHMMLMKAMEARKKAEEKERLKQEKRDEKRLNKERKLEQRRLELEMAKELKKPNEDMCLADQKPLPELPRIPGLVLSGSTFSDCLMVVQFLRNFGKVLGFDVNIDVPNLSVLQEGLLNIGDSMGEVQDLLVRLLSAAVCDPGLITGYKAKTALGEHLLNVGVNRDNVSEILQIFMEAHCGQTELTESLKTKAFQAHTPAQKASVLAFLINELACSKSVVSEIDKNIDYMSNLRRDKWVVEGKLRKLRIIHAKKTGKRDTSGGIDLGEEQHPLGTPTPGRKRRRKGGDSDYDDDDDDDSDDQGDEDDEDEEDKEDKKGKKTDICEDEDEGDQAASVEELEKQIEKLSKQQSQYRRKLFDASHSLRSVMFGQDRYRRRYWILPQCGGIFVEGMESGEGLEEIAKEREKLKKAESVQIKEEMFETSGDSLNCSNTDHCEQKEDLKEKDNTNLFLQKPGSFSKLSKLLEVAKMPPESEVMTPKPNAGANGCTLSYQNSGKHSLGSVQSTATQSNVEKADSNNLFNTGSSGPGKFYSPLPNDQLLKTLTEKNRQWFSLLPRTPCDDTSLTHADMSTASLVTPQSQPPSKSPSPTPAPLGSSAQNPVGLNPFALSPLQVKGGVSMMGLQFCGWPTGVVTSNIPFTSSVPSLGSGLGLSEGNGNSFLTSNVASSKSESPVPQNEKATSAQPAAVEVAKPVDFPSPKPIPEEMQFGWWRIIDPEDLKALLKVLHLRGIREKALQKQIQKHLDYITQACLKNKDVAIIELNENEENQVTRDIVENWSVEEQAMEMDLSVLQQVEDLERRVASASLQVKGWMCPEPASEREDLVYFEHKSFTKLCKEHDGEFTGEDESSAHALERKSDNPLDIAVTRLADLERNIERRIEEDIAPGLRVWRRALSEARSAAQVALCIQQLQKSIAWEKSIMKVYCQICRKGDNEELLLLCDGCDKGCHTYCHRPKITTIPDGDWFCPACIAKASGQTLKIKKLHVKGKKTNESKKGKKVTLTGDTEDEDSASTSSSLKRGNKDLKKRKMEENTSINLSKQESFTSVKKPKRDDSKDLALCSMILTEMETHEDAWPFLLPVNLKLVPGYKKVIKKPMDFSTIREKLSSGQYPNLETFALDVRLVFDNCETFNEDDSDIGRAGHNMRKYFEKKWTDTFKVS
Compound,Potency,"activity change, negative = inhibition"
C[C@@H]1CC[C@@]2(OC1)O[C@H]1C[C@H]3[C@@H]4CC=C5C[C@@H](O)[C@H](O)C[C@]5(C)C4CC[C@]3(C)[C@H]1[C@@H]2C (stereo not given in full),,19.8%
COc1ccc(CNCCc2c[nH]c3ccccc23)cc1OC,50.1 µM (active),
Cn1c(O)c(C(=Nc2ccc(F)cc2)c2ccccc2)c(=O)n(C)c1=O,,-8.76%
Cc1ccc(-n2c(C)cc(/C=C3\C(=O)NC(=O)N(C)C3=O)c2C)cc1C,,-28.5%
O=C(Cc1ccccc1)N1CCN(C2CCCCCC2)CC1,50.1 µM (active),
COc1cccc(C(=O)N2C[C@H]3C[C@@H](C2)c2cccc(=O)n2C3)c1,,-20.1%
COC(=O)C1=C(c2ccc(Cl)c(C(F)(F)F)c2)C[C@@H]2CC[C@H]1N2C(=O)NC(C)C,,8.23%
Cn1cc(C(=O)OCC(=O)N2CCCC2)c2ccccc21,,-1.93%
CN1CCc2cc3c(cc2[C@H]1[C@@H]1OC(=O)c2c1ccc1c2OCO1)OCO3,,6.42%
CCC(=NCCc1ccccc1)c1c(O)n(C2CCCCC2)c(=O)[nH]c1=O,,-21.4%
O=c1[nH]c(=O)n(CCc2ccc(F)cc2)c(O)c1/C=N/N1CCCCC1,,-2.13%
COc1ccc(CN2CCN(c3ccccc3F)CC2)c(OC)c1,50.1 µM (active),
Cc1cc(N2C(=O)C3CCCN3C2c2ccc(Cl)c(Cl)c2)no1 (stereo not given),,8.95%
CC(Cc1ccccc1)NCCC(c1ccccc1)c1ccccc1 (stereo not given),,12.5%
CCOc1cccc(=NC2CCCCC2)c2c(C)[nH]c(C)c12,,19.2%
CN1CCN(Cc2ccc(OC(F)(F)F)cc2)CC1,56.2 µM (active),
COC(=O)C1=C(c2c(C)noc2C)C[C@@H]2CC[C@H]1N2C(=O)NCc1ccc2c(c1)OCO2,,-0.66%
O=c1[nH]c(O)c(C=Nc2cc(F)cc(F)c2)c(=O)[nH]1,,7.43%
COC(=O)C1=C(c2ccccc2OCc2ccccc2)C[C@@H]2CC[C@H]1N2C(=O)NCc1ccc(OC)cc1,,-6.25%
CCOC(=O)C1(Cc2ccc(Cl)cc2)CCN(C(C)CCn2cccn2)CC1 (stereo not given),,-9.31%
CCCCC(=O)N/N=C/c1c(O)n(CC)c(=S)n(CC)c1=O,,18.8%
O=C(COC(=O)c1ccccc1)Nc1ccccc1Sc1ccccc1,,92.9%
Cc1cc(/C=C2/C(=O)NC(=O)N(Cc3ccco3)C2=O)c(C)n1-c1ccc(C(=O)O)cc1,56.2 µM (active),
CC(C)c1ccc(O)c(CN2CCN(c3ccccc3)CC2)c1,,-3.99%
COC(=O)C1=C(c2cccc(OCc3ccccc3)c2)C[C@@H]2CC[C@H]1N2C(=O)NNCc1ccccc1,,-1.25%

Compound,Potency,"activity change, negative = inhibition"
O=c1c2ccccc2nc(/C=C/c2ccc(F)cc2)n1-c1ccccc1O,,-12.3%
COc1ccc(C2N3CC(C)(C)CN23)cc1 (stereo not given),,-14.1%
Cc1ccccc1N1C(=O)NC(=O)/C(=C\c2cc(C)n(C)c2C)C1=O,,-31%
CCCCn1c(=O)c(C(=O)Nc2ccccc2Cl)c(O)c2ccccc21,,9.08%
Cc1c(Oc2cc(NN3CCCCC3)c([N+](=O)[O-])cc2[N+](=O)[O-])cccc1[N+](=O)[O-],,0.574%
O=[N+]([O-])c1ccc(C2C3C(c4ccccc4)=NC4(CCCCC4)N32)cc1 (stereo not given),,-6.5%
c1cncc(CNCCc2c[nH]c3ccccc23)c1,,-22%
O=C1NC(=O)N(c2ccccc2)C(=O)/C1=C/c1ccc([N+](=O)[O-])s1,35.5 µM (active),
COc1ccc(C(=O)C2CN(C)CC2C(=O)c2ccc(OC)cc2)cc1 (stereo not given),,2.95%
CCc1ccc(OCC(=O)N2CCN(CC(=O)Nc3ccccc3Cl)CC2)cc1,,10.2%
COc1ccc2[nH]c3c(c2c1)CCN[C@H]3C,44.7 µM (active),
O=c1[nH]c(=O)n(CCc2ccccc2)c(O)c1/C=N/N1CCOCC1,,1.1%
O=C(Cc1ccccc1[N+](=O)[O-])N1CCN(Cc2ccc3c(c2)OCO3)CC1,,-28.5%
CCc1nc2ccccc2c(=O)n1-c1cccc(OC)c1,,24.6%
CN(C)C(=O)Oc1ccc(NC(=O)N2CCOCC2)cc1,,-4.05%
CCOC(=O)c1c(C)c(C(=O)N2CCC3(CC2)OCCO3)c(C)n1CC,,9.98%
CC/C(=N\NC(=O)c1ccccc1O)c1c(O)n(Cc2ccccc2)c(=O)[nH]c1=O,,3.69%
COC(=O)C1=C(c2ccc(-c3ccccc3)c(F)c2)C[C@@H]2CC[C@H]1N2C(=O)NCc1ccc(F)cc1,,-1.72%
O=C(C1CCN(CC2CCCCC2)CC1)N1CCCC1,70.8 µM (active),
O=C1NC(=O)C(C/C=C/c2ccccc2)C(=O)N1,,-5.78%
O=C(N/N=C/c1c(O)n(Cc2ccccc2)c(=O)[nH]c1=O)c1ccccc1,50.1 µM (active),
C=CCN(CC=C)C(=O)Nc1ccc(OCC)cc1,,-21.3%
O=c1[nH]c(=O)n(-c2ccccc2)c(O)c1C=NC12CN3CN(CN(C3)C1)C2,,-7.16%
C=CCN1C(=O)NC(=O)/C(=C/c2ccc(OCC(=O)Nc3ccc(C)cc3)cc2)C1=O,50.1 µM (active),
COc1cccc(OC)c1C(=O)NC(=S)N1C[C@H]2C[C@H](C1)c1cccc(=O)n1C2,,-5.95%

# From PubChem BioAssay AID504333 (National Center for Advancing Translational Sciences (NCATS), 2011)
